This is an account of results in PubChem BioAssay (NCI).

This is part of a sample that, as a whole, favours compounds with a hit. Of some 83,000 tested, about 20% had one in any assay.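 Results are percent growth after 48 hours of single-concentration exposure. 100 means growth as in untreated cells, lower positive values show inhibition; negative values down to -100 show cell death.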 Active and inactive are the calls of the source. How the source made its calls: active means growth percent below 10; inactive means the rest.

The subject of the assay is HL-60(TB) leukemia. In words: NCI-60 one-dose screen, 48 h (100 = growth as untreated, 0 = no growth, -100 = all killed). To be noted: 10 µM unless noted.
Take `CC1(c2cc3cc(Br)ccc3oc2=O)NC(=O)c2c(/C=C/C(=O)OC3CC4CCC3(C)C4(C)C)cccc2N1` (configuration not stated): the growth is 48.9% (inactive).

For the compound `O=C1c2ccccc2C(=O)c2c1c(C(=O)c1ccc(Cl)cc1)n1c2ccc2c3ccccc3ccc21`, the growth was 109% (inactive).

For the compound `CCN1CCN(Cc2ccc(NC(=O)c3cccc(-n4cc(-c5ccc(NC(C)=O)nc5)nn4)c3)cc2C(F)(F)F)CC1`, the growth is 65.4% (inactive).

Turning to `CCOc1ccc2ncc(C#Cc3cncc(C(=O)Nc4ccc(CN5CCN(C)CC5)c(C(F)(F)F)c4)c3)n2n1`, the growth is 1.2% (active).

On to `Nc1n[nH]c2cccc(C#Cc3cccc(NC(=O)Nc4cc(C(F)(F)F)cc(C(F)(F)F)c4)c3)c12`, for which the growth is -9.4% (active).

Turning to `Nc1nnc(-c2c[nH]c3ncccc23)c(-c2c[nH]c3ccc(Br)cc23)n1`, the growth was 42% (inactive).

Turning to `CC(=O)Nc1cccc(-c2nc3cc(-c4ccc(O)cc4)ccc3n2C)c1`, the growth is 20.7% (inactive).

Consider `NS(=O)(=O)c1ccc(NC(=O)CSc2ccc(-c3ccccc3)nn2)c(Br)c1`, for which the growth was 99.2% (inactive).

Take `Cc1ccc(S(=O)(=O)Nc2ccc(-c3ccc4c(c3)NC(=O)/C4=C\c3ccc[nH]3)cc2)cc1`: the growth was 39.3% (inactive).

In the case of `CC(=O)c1ccc(Nc2nc(SC(C)C)nc(-c3ccccc3)c2C#N)cc1`, the growth was 93.6% (inactive).

As for `COc1ccc(-c2nc(Nc3ccccc3S(N)(=O)=O)c3ccccc3n2)cc1`, the growth was 88.5% (inactive).

Turning to `O=C(c1ccc(Cl)cc1)C1[C@H](c2ccccc2Br)[C@@H](c2ccccc2)NC12C(=O)Nc1ccc(Cl)cc12` (some centres not stated), the growth was 32% (inactive).
